This passage reports Potency and outcome results from PubChem BioAssay (NCATS).

Experiment [1] in a line: Primary qHTS for inhibitors of nuclear receptor binding SET domain protein 2 (NSD2) in an RCH-ACV wild type WT cells (2C) (AID 1645877). Note: nearly all actives have a fitted effect of over 70% in size. Note: potency is the fitted concentration of half-maximal effect.
The nature of experiment [2]: Primary qHTS for inhibitors of nuclear receptor binding SET domain protein 2 (NSD2) in an isogenic RCH-ACV NSD2 p.E1099K mutant (9B) (AID 1645876). Note: nearly all actives have a fitted effect of over 70% in size. Note: potency is the fitted concentration of half-maximal effect.
Experiment [3] deals with Rap guanine nucleotide exchange factor 3 (Homo sapiens) (UniProt O95398). As to the kind of experiment: Confirmatory qHTS for antagonist of cAMP-regulated guanine nucleotide exchange factor 3 (EPAC1) (AID 1645880). Note: potency is the fitted concentration of half-maximal effect; nearly all actives have a fitted effect of over 55% in size. A digest of the protocol:
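Released BODIPY-GDP fluoresces less than Rap1-bound BODIPY-GDP; the signal is followed at 480/540 nm at 5-min intervals over 30 min, after 5 min at room temperature. Reactions contain 100 nM EPAC1, 250 nM RAP1B-BODIPY-GDP and 50 uM GDP; results are normalized to ATA and DMSO.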

Experiment [4] shares this target. Description: Confirmatory qHTS for agonist of cAMP-regulated guanine nucleotide exchange factor 3 (EPAC1) (AID 1645881).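 Note: EPAC1 catalysed release of BODIPY-GDP from Rap1B seen as fluorescence loss; nearly all actives have a fitted effect of over 75% in size.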 Background: Quantitative high-throughput screening tests each substance at several concentrations.
Experiment [5] deals with Rap guanine nucleotide exchange factor 4 (Homo sapiens) (UniProt Q8WZA2). As to the kind of experiment: Confirmatory qHTS for agonist of cAMP-regulated guanine nucleotide exchange factor 4 (EPAC2) (AID 1645884).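 Note: nucleotide exchange releases bodipy-GDP from Rap1 and this lowers its fluorescence; nearly all actives have a fitted effect of over 65% in size.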
Sequence of Rap guanine nucleotide exchange factor 4 (Homo sapiens) (Q8WZA2 whole entry, looked up): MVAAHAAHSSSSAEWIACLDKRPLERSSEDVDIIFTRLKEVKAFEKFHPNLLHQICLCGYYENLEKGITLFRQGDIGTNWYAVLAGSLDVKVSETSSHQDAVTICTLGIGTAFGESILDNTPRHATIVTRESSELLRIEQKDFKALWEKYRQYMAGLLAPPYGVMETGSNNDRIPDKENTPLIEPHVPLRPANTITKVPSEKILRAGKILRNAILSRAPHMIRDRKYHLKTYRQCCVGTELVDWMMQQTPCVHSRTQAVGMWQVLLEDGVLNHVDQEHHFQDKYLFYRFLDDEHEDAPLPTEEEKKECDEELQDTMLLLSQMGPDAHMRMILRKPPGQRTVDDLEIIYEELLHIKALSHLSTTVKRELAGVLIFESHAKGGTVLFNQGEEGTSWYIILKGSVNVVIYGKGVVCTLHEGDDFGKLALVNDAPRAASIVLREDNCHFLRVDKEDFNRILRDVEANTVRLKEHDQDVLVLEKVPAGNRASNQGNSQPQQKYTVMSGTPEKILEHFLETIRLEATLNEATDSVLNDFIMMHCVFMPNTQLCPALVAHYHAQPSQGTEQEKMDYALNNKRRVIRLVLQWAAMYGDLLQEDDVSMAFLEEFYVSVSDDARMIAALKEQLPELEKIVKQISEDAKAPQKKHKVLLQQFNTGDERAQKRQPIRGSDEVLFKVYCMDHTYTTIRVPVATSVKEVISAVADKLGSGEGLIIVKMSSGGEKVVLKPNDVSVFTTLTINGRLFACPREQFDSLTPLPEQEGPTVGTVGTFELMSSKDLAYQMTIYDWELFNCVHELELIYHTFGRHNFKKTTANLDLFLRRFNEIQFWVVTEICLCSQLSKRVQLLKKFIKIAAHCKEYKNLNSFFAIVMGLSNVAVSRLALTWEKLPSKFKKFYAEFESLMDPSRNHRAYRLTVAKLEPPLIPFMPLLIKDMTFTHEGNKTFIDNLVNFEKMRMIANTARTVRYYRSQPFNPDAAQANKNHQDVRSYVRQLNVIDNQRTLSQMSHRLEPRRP
Experiment [6] shares this target. As to the kind of experiment: Confirmatory qHTS for antagonist of cAMP-regulated guanine nucleotide exchange factor 4 (EPAC2) (AID 1645885). Note: nearly all actives have a fitted effect of over 25% in size.

SMILES strings stand for the structures. “And” between values parts separate entries of the source, which are not always exact repeats. Equal entries are not always repeated. Inconclusive results are not listed. The source made the active and inactive calls. Calls come from the whole dose curve; as a rule, active = well fitted curve in the direction sought with a large enough effect; inconclusive = small, poorly fitted or top-dose-only effect, or another doubt; inactive = no such curve, though single readings can be large; an effect the other way counts as inactive or inconclusive. Where a SMILES comes first, the peptide text is derived from it. The star is where a group is joined. Cbz = O=C(OCc1ccccc1)*; CH2Cl = ClC*

Sequence of Rap guanine nucleotide exchange factor 3 (Homo sapiens) (O95398 whole entry, looked up): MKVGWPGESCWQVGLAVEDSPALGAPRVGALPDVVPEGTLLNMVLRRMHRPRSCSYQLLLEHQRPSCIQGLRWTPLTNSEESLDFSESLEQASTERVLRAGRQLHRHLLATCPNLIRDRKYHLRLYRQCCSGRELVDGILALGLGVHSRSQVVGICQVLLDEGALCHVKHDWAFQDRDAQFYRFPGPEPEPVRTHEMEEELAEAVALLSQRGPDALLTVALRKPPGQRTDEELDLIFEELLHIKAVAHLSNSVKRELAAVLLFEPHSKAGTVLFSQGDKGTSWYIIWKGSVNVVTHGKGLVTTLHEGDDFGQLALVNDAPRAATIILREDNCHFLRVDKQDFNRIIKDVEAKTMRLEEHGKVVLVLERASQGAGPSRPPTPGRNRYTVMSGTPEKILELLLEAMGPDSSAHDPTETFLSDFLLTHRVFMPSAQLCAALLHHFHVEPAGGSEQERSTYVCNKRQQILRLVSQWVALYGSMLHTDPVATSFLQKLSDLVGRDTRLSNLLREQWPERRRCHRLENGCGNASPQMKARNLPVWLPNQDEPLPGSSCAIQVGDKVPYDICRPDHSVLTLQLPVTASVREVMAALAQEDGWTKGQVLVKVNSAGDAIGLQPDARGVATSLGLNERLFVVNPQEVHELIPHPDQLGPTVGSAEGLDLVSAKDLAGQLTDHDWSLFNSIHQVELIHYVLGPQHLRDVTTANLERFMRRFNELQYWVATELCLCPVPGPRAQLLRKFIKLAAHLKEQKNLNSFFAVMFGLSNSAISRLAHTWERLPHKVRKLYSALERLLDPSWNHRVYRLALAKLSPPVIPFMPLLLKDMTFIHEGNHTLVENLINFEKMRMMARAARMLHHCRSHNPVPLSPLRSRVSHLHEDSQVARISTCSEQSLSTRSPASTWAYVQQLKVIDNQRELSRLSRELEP

As to `CS/C=C/C(=O)O[C@@H]1CCC2=CC(=O)C(=C(C)C)C[C@]2(C)[C@H]1C`, the Potency in experiment [1] is 11.3 µM (active).

On to `C=C1C(=O)OC2C(OC(=O)C=C(C)C)C(C)=C3C(=O)C=C(C)C3C(O)C12` (centres undefined), for which the Potency is 10.1 µM (active) in experiment [2] and 3.19 µM (active) in experiment [1].

Consider `C=C1C(=O)O[C@@H]2C3=C(C)CCC[C@]3(C)CC[C@@]12O`, for which, in experiment [2], the Potency was 2.3 µM (active).

On to `C=C1C(=O)OC2/C=C(\CO)CC/C=C(\C=O)C(O)C(OC(=O)C(C)CC)C12` (centres undefined), for which the figures for the Potency in experiment [2] and in experiment [1] were 5.67 µM (active) and 2.01 µM (active), respectively.

For `Cc1ccc(OC[C@H](O)[C@H](C)NC(C)C)c2c1CCC2`, in experiment [2], the Potency entry is “inactive”.

Consider `COc1cc(F)c(F)c(Nc2ccc(I)cc2F)c1NS(=O)(=O)C1(CC(O)CO)CC1` (centres undefined), for which the figures for the Potency in experiment [2] and in experiment [1] were 18.3 µM (active) and 25.8 µM (active), respectively.

Turning to `C=CC(=O)Nc1ccc(CN2C(=O)N(c3cc(OC)cc(OC)c3)Cc3cnc(Nc4ccc(N5CCN(C)CC5)cc4)nc32)cc1`, the Potency in experiment [2] is 1.46 µM (active); in experiment [1], 0.817 µM (active).

Regarding `O[C@@](Cc1ncc(CC2(C(F)(F)F)CC2)[nH]1)(c1ccc(-n2cccn2)cc1)C(F)(F)F`, in experiment [2], the Potency was 23 µM (active).

As for `CS(=O)(=O)Nc1cc2occ(NC=O)c(=O)c2cc1Oc1ccccc1`, the Potency entry in experiment [2] and in experiment [1] was “inactive” each time.

For `CCCCCc1ccc(/C=C/C(=O)Nc2cc(Cl)ccc2C(=O)O)cc1`, the Potency entry in experiment [2] and in experiment [1] was “inactive” in each case.

Consider `CCC(C)CC(=O)OC1C(=O)C(CO)=CC(O)C1C(C)C` (centres undefined), for which the values for the Potency in experiment [2] and in experiment [1] were 2.58 µM (active) and 2.9 µM (active), respectively.

Turning to `O=C(O)c1cc2ccccc2c(Cc2c(O)c(C(=O)O)cc3ccccc23)c1O`, the Potency in experiment [3] was 4.44 µM (active). Further, the call in experiment [4] and in experiment [5] was inactive. Also, the Potency entry in experiment [6] is “inactive”.

`O=C(Nc1ncc([N+](=O)[O-])s1)c1ccccc1O`: the Potency entry in experiment [2] is “inactive”.

On to `C=CCNC1=C2C[C@@H](C)C[C@H](OC)[C@H](O)[C@@H](C)/C=C(\C)[C@H](OC(N)=O)[C@@H](OC)/C=C\C=C(/C)C(=O)NC(=CC1=O)C2=O`, for which the Potency was 3.32 µM (active) in experiment [2] and 2.63 µM (active) in experiment [1].

As for `C=C1C(=O)OC2/C=C(\C)CC/C=C(\C)CC(OC(C)=O)C12` (centres undefined), the Potency in experiment [2] is 12.9 µM (active).

For the molecule `C/C1=C\CCC2=CC(OC2=O)C(C)(C)/C=C/C1=O` (centres undefined), the values for the Potency in experiment [2] and in experiment [1] were 6.49 µM (active) and 2.9 µM (active), respectively.

For the molecule `CC(C)C[C@H](NC(=O)CNC(=O)OCc1ccccc1)C(=O)N[C@@H](Cc1ccccc1)C(=O)CCl` (Cbz-Gly-Leu-Phe-CH2Cl), the Potency in experiment [2] is 7.28 µM (active); in experiment [1] it was 3.65 µM (active).

On to `COc1cc(O)c2c(c1)/C=C/C[C@H](O)[C@H](O)C(=O)/C=C\C[C@H](C)OC2=O`, for which the Potency in experiment [2] was 2.06 µM (active) and 2.58 µM (active); in experiment [1], 1.46 µM (active) and 1.83 µM (active).

`O=C(NO)c1cnc(N2CCN(S(=O)(=O)c3ccc4ccccc4c3)CC2)nc1`: the Potency in experiment [2] and in experiment [1] was 0.252 µM (active) in each case.
